This note sets out measurements from PubChem BioAssay (EPA / NIEHS).

As a reminder, the AC50 is the midpoint of the concentration-response curve, whichever way the signal moves.

The structures appear in SMILES notation. Active and inactive are the calls of the source. The calls were made as follows: active = hit-call score of the fitted dose curve at least 0.9, where 1 is the maximum; inactive = score below 0.9.

Chain of Estrogen receptor (Homo sapiens) (P03372 whole entry, looked up): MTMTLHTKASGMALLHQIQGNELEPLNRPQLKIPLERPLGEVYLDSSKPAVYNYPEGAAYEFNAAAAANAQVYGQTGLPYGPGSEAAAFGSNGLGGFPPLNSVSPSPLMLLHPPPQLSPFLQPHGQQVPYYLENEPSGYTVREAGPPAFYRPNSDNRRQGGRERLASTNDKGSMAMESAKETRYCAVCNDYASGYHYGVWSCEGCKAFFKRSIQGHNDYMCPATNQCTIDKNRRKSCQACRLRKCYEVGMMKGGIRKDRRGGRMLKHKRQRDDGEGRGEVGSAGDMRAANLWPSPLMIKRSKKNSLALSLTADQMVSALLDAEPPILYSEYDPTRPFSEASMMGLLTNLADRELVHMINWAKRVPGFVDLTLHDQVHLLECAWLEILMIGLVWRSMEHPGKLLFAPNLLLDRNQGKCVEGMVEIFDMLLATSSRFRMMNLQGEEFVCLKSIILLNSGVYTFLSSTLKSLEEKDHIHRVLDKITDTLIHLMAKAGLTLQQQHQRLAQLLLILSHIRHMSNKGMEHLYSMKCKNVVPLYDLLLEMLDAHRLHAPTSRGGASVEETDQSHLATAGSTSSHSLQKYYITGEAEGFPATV

The target of the assay is Estrogen receptor (Homo sapiens) (UniProt P03372). As to the kind of experiment: OT_ERa_GFPERaERE_0480: Odyssey Thera (OT) 8-hour HeLa Transcription Induction Assay for Estrogen Receptor (AID 2283381). As to the method:
OT_ERa_GFPERaERE_0480 is a cell-based, single-readout assay that uses HeLa, a human cervix cell line, with measurements taken at 8 hours after chemical dosing in a 384-well plate.OT_ERa_GFPERaERE_0480 is one of one assay component(s) measured or calculated from the OT_ERa_GFPERaERE_0480 assay. It is designed to make measurements of fluorescent protein induction, a form of inducible reporter, as detected with optical microscopy: fluorescence microscopy signals by Microscopy technology.Data from the assay component OT_ERa_GFPERaERE_0480 was analyzed into 1 assay endpoint. This assay endpoint, OT_ERa_EREGFP_0480, was analyzed in the positive analysis fitting direction relative to DMSO as the negative control and baseline of activity. Using a type of inducible reporter, measures of receptor for gain-of-signal activity can be used to understand the reporter gene at the pathway-level as they relate to the gene ESR1. Furthermore, this assay endpoint can be referred to as a primary readout, because the performed assay has only produced 1 assay endpoint. To generalize the intended target to other relatable targets, this assay endpoint is annotated to the nuclear receptor intended target family, where the subfamily is steroidal.
All assay endpoints are quantified using high content image analysis algorithms.
Regarding `Cc1ccc(S(=O)(=O)O)cc1C`, the molecule was called inactive.

As for `COC(=O)CC(=O)OC`, the molecule was classed as inactive.

Turning to `O=c1[nH]c2ccc(S(=O)CCN3CCC(Cc4ccc(F)cc4)CC3)cc2o1` (stereo not given), the molecule was classed as inactive.

With `CCCCCCCCO`, the molecule was classed as inactive.

`Cc1ccc(N)cc1O`: the molecule was called inactive.

As for `O=C(O)c1cccc(Oc2ccccc2)c1`, the molecule was called inactive.

Take `O=C(NS(=O)(=O)/C=C/c1ccccc1)c1ccc(F)cc1Cl`: the call was inactive.

Consider `COc1cccc(-c2ccc(/C=C\CN3CCCCCC3)cc2Cl)c1`, for which the molecule was classed as inactive.

With `CC(C)CCO`, the result was inactive.

`C=CCCCCCCCCC(=O)O`: the outcome was inactive.

As to `COC(=O)c1c(Cl)c(Cl)c(C(=O)OC)c(Cl)c1Cl`, the call was inactive.

Turning to `COc1ccc(-n2nc(C(F)F)cc2-c2ccc(S(C)=O)cc2)cc1` (stereo not given), the molecule was called inactive.

For `CCC(C)(C)C(=O)O[C@H]1C[C@@H](C)C=C2C=C[C@H](C)[C@H](CC[C@@H]3C[C@@H](O)CC(=O)O3)[C@H]21`, the molecule was called inactive.

In the case of `CC(C)=CCCC(C)=CC=O`, the molecule was classed as inactive.

Turning to `Nc1ccc(Nc2ccccc2)cc1`, the molecule was called inactive.

Turning to `O=P(OC(CCl)CCl)(OC(CCl)CCl)OC(CCl)CCl`, the molecule was classed as inactive.

With `COc1ccc2sc(C(=O)Nc3nnn[nH]3)c(OC(C)C)c2c1`, the call was inactive.

In the case of `CCCCC(CC)COC(=O)CCCCCCCCC(=O)OCC(CC)CCCC` (stereo not given), the outcome was inactive.

As to `Cn1c(=O)cc(Oc2ccc(F)cc2F)c2cnc(NCC(C)(C)O)nc21`, the molecule was classed as inactive.

For `CCn1nc(Cc2ccccc2)cc1C1CCN(C[C@H]2C[C@H](N(C)[C@@H](C(=O)O)C(C)C)C[C@@H]2c2cccc(F)c2)CC1`, the call was inactive.

Turning to `CCOC(=O)COc1ccc2c(c1)CC(NCC(O)c1cccc(Cl)c1)CC2` (stereo not given), the AC50 is 69.3 µM (active).

With `C=CC(=C)CCC=C(C)C`, the outcome was inactive.

As for `Cn1cnc([N+](=O)[O-])c1Sc1ncnc2nc[nH]c12`, the result was inactive.

Consider `CC/C(=C\C(=N/O)C(N)=O)C(C)[N+](=O)[O-]` (stereo not given), for which the call was inactive.

Take `CC(C)=CCCC(C)CCO` (stereo not given): the result was inactive.

In the case of `CC[C@H](C)C(=O)O[C@H]1C[C@@H](C)C=C2C=C[C@H](C)[C@H](CC[C@@H]3C[C@@H](O)CC(=O)O3)[C@H]21`, the outcome was inactive.

On to `COC(=O)c1ccccc1O`, for which the molecule was classed as inactive.

With `O=c1n(CC2CO2)c(=O)n(CC2CO2)c(=O)n1CC1CO1` (stereo not given), the molecule was classed as inactive.

Regarding `CCCC(=O)OCC`, the outcome was inactive.

In the case of `CC[C@H]1CC[C@H](NCc2cc3c(cc2OC)[C@H]2C[C@H]2C(=O)N3C)[C@H](c2ccccc2)N1`, the call was inactive.
